Data reported in PubChem BioAssay (NCI).
The panel holds about 83,000 compounds, 20% with a hit somewhere; the sample as a whole holds those more often.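 Step 1: grow cells in 96-well plates. Step 2: add test compound at a single concentration. Step 3: incubate 48 h. Step 4: record percent growth.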 A number with no mark means an inactive call. The source made the active and inactive calls. Rule for the calls: active = growth percent below 10; inactive = the rest.

Tested on: SF-539 CNS
Experiment: NCI-60 one-dose screen, 48 h (100 = growth as untreated, 0 = no growth, -100 = all killed)
Settings: 10 µM unless noted

Compound	growth
O=C(CSc1nc2ccccc2c(=O)[nH]1)NCCN1CCCCC1	91%
N#Cc1c(-c2ccccc2Cl)cc(-c2c[nH]c3ccccc23)[nH]c1=O	52.2%
CCCCSc1nc(Nc2ccc(C(C)=O)cc2)c(C#N)c(-c2ccc(OC)cc2)n1	25.9%
N/C(=N\c1nc2ccccc2s1)NC(=O)NCCCCCCO	64.8%
O=C(NNc1ccccc1)n1c(=O)c2ccccc2c(=O)n1-c1ccccc1	97.5%
CC(=O)Oc1ccccc1C(=O)[Se]CC(=O)Nc1cccc(C(F)(F)F)c1	-90.1% (active)
COc1ccc(Cc2nn(CC(=O)N/N=C/c3ccc(F)cc3)c(=O)c3c(C)noc23)cc1	57.1%
COc1ccc(C(=O)/C=C/c2ccc(Oc3nc(Nc4ccc(F)cc4)nc(N(C)C)n3)c(OC)c2)cc1	26.8%
O=C(N/N=C/c1ccc(-c2ccc(O)cc2)o1)c1[nH]c2ccc(Br)cc2c1-c1ccccc1	-59.2% (active)
CC(=O)OC[C@@]1(C)C2CC[C@]3(C)C(CC=C4C5CC(C)(C)CC[C@]5(C(=O)Nc5ccc(Br)cc5)CC[C@]43C)[C@@]2(C)C[C@@H](OC(C)=O)[C@@H]1OC(C)=O (stereo partly drawn)	38.7%
Cc1ccc(-n2c(-c3cc4ccccc4nc3Cl)noc2=O)cc1	84%
O=c1cc(-c2ccccc2)oc2cc(OCCCC[P+](c3ccccc3)(c3ccccc3)c3ccccc3)cc(O)c12	-95.7% (active)
Cc1ccc(Cc2cnc(NC(=O)c3ccc(/C=C4\SC(=S)N(C)C4=O)cc3)s2)cc1	12.7%
C=C1CC[C@@H]2[C@]3(C)COC(c4cn[nH]c4-c4ccc(OC)cc4)O[C@@H]3CC[C@@]2(C)[C@@H]1C/C=C1/C(=O)OCC1O (stereo partly drawn)	-87.2% (active)
Cc1ccc(/C=C/c2n(Cc3ccc4ccccc4c3)c3ccccc3[n+]2Cc2ccc3ccccc3c2)cc1	-96.5% (active)
Cc1c(C(=O)NNC(=O)c2ccc(Cl)cc2)nnn1-c1ccc(Br)cc1	94.2%
CC(=O)Nc1cccc(Nc2nc(NCc3ccccc3)c3ccccc3n2)c1	-98% (active)
C[C@H](Nc1nc(NCCc2ccccc2)nc2ccccc12)c1ccccc1	-96.2% (active)
Cc1c(C(=O)NNC(=O)Nc2ccc(Cl)cc2)nnn1-c1ccc(Br)cc1	102%

Compound	growth
O=c1oc2ccccc2cc1-c1csc(N=Nc2c(O)[nH]c3ccc(Cl)cc23)n1	94.2%
O=c1c2ccccc2nc(-c2ccccc2)n1/N=C/c1ccc2ccccc2c1	27.2%
CN(C)c1nc(NCCNS(=O)(=O)c2ccc(C3=Nc4c(N)nc(N)nc4NC(c4ccccc4)C3)cc2)nc(Nc2ccc(F)cc2)n1 (stereo not drawn)	-7.62% (active)
O=C(O)c1cccc(-c2ccc(/C=N/NC(=O)c3[nH]c4ccc(Br)cc4c3-c3ccccc3)o2)c1	11.8%
Cc1ccc2c(N)c(C(=O)Nc3ccc(OC(F)(F)F)cc3)sc2n1	36.5%
COc1cc(/C=C/C(=O)c2nnn(-c3ccc(Cl)cc3)c2C)cc(OC)c1OC	52%
N#Cc1ccc(C(=O)Nn2c(N)cc3ccccc3c2=O)cc1	90%
COc1cc(-c2ccc(/C=N/NC(=O)c3[nH]c4ccc(Br)cc4c3-c3ccccc3)s2)cc(OC)c1OC	6.55% (active)
N#Cc1c(-c2ccc(Br)cc2)nc2n[nH]c(-c3ccc(Br)cc3)c2c1-c1ccc(F)cc1	97.4%
Cn1nc(C(F)(F)F)cc1-c1cc(Cl)c(COc2ccc(Cl)cc2)c(-c2ccc(Cl)c(C(F)(F)F)c2)c1O	-77.9% (active)
CC1=C(C(=O)OCc2ccccc2)C(c2c(O)cc(O)cc2O)n2c(nc3ccccc32)N1 (stereo not drawn)	16.8%
Cc1ncsc1-c1ccc(CNC(=O)[C@@H]2C[C@@H](O)CN2C(=O)[C@@H](NC(=O)C2(F)CC2)C(C)(C)C)c(OCCOCCOCCOCCOc2nc(Nc3cc(S(C)(=O)=O)ccc3N[C@@H](c3cccc4c3OC(F)(F)O4)c3ncccc3Cl)nc(N3CCNCC3)n2)c1	70.1%
N#Cc1c(-c2ccc(Cl)cc2)nc2n[nH]c(-c3ccc(Cl)cc3)c2c1-c1cccs1	64.1%
COc1cccc(-c2c(C#N)c(-c3ccc(Cl)cc3)nc3n[nH]c(-c4ccc(Cl)cc4)c23)c1	38.1%
CCCCn1c(O)c(N=Nc2nc(-c3cc4ccccc4oc3=O)cs2)c2cc(Br)ccc21	103%
C=C1CC[C@@H]2[C@]3(C)COC(c4cn(-c5ccccc5)nc4-c4ccccc4)O[C@@H]3CC[C@@]2(C)[C@@H]1C/C=C1/C(=O)OC[C@H]1O (stereo partly drawn)	-98.6% (active)
CCCCCCn1c(O)c(N=Nc2nc(-c3cc4ccccc4oc3=O)cs2)c2ccccc21	56.1%
CSc1ccc(C(=O)Nc2ccc3nnn(/C(C#N)=C/c4ccccn4)c3c2)cc1	-92% (active)
CCOC(=O)C1=C(N)N(c2ccccc2)C2=C(C(=O)CC(C)(C)C2)C1c1cccc(Cl)c1Cl (stereo not drawn)	32.6%
